Most compounds without a hit are left out; they make up all but 0.84% or so of the library.
TR-FRET SRC-2 ct – TR-FRET artefact, counter-screen to PPARgamma/SRC-2 agonist assay. active compounds read high. hit rate 0.4% among 200,000. AID 1049. TR-FRET ratio at 8 µM
PPARg SRC1 recr – agonists of human PPARgamma SRC-1 coactivator recruitment; P37231; PPARgamma-SRC-1 coactivator recruitment biochemical assay; activation, % at 8 µM; hit rate 0.41% among 200,000; AID 631; in the data active = activation above about 19%;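 note: 0% = DMSO and 100% = reference agonist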
Target sequence (P37231 whole entry, looked up): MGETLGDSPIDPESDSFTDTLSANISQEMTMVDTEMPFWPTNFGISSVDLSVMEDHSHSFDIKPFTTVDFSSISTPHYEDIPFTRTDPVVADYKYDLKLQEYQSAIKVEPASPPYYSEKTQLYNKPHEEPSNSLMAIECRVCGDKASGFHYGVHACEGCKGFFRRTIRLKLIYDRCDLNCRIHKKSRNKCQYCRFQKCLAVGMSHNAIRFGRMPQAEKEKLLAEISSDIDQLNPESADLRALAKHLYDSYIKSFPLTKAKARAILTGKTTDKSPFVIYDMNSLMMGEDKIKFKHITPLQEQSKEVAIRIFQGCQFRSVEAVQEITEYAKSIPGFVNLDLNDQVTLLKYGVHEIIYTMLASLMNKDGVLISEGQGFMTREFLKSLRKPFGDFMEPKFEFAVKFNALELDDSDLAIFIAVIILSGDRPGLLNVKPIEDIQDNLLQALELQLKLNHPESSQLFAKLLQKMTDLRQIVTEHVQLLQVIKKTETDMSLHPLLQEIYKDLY
PPARg SRC-3 ag – agonists of human PPARgamma SRC-3 coactivator recruitment | P37231 | biochemical PPARgamma/SRC-3 coactivator recruitment assay | activation, % at 8 µM | hit rate 0.26% among 200,000; in the data active = activation above about 23%;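 note: 0% = DMSO and 100% = reference agonist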
PPARg SRC2 recr – promotes SRC-2 coactivator recruitment by human PPARgamma; PPARgamma LBD-SRC-2 recruitment, biochemical; AID 1032; activation, % at 8 µM; hit rate 0.34% among 200,000; in the data active = activation above about 22%;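 note: 0% = vehicle and 100% = reference agonist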
SRC1 TRFRET art – counter-screen for PPARgamma SRC-1 recruitment agonists: TR-FRET artefact; TR-FRET detection artefact counter-screen, emission ratio; active compounds read high; TR-FRET ratio at 8 µM; hit rate 0.34% among 99,000; AID 1051; in the data active = TR-FRET ratio above about 2300
SRC3 TRFRET art – counter-screen for PPARgamma SRC-3 recruitment agonists: TR-FRET artefact. PPARgamma/SRC-3 format; active compounds read high. TR-FRET ratio at 8 µM. hit rate 0.39% among 99,000. AID 1048
PPARg SRC2 ag – confirmation of agonists of SRC-2 recruitment by human PPARgamma. shares compounds with PPARg SRC-3 ag. biochemical SRC-2 recruitment by PPARgamma. activation, % at 8 µM. hit rate 52% among 790. AID 1297; in the data active = activation above about 22%;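 note: 0% = vehicle alone and 100% = reference agonist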
PPARg SRC1 ag – confirmation of agonists of SRC-1 recruitment by human PPARgamma | shares compounds with PPARg SRC-3 ag | PPARgamma–SRC-1 coactivator recruitment biochemical assay | activation, % at 8 µM | hit rate 43% among 790; in the data active = activation above about 20%;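 note: 0% = vehicle wells and 100% = reference agonist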
PPARg SRC3 conf – human PPARgamma SRC-3 recruitment agonism, confirmation; shares compounds with PPARg SRC-3 ag; biochemical PPARgamma-SRC-3 coactivator recruitment, agonist mode; activation, % at 8 µM; hit rate 29% among 790; in the data active = activation above about 24%;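 note: 0% = vehicle wells and 100% = reference agonist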
Numbers without * were called inactive. Cut-off read from the data, not from the text of the source, unless noted: active = TR-FRET ratio above about 2000; inactive = the rest.

For Cc1ccc(S(=O)(=O)NCC(=O)OCC(=O)c2ccc(Br)s2)cc1 the results were TR-FRET SRC-2 ct 1836, PPARg SRC1 recr 36.2*, PPARg SRC-3 ag 66.2*, PPARg SRC2 recr 55.1*, PPARg SRC2 ag 51.2*, PPARg SRC1 ag 31.7* and PPARg SRC3 conf 34.8*.
COC(=O)c1ccccc1NC(=O)C(=O)NCc1ccncc1 was read as TR-FRET SRC-2 ct 1378, PPARg SRC1 recr 1.4, PPARg SRC-3 ag 1.5, PPARg SRC2 recr 4.5, SRC1 TRFRET art 1726 and SRC3 TRFRET art 1669.
For COc1ccc(NS(=O)(=O)c2ccc(O)c(NC(=O)c3cc4c(C)nn(-c5ccc(F)cc5)c4s3)c2)cc1 the results were TR-FRET SRC-2 ct 1661, PPARg SRC1 recr 2.6, PPARg SRC-3 ag 0.5, PPARg SRC2 recr 5.7, SRC1 TRFRET art 1771 and SRC3 TRFRET art 1637.
For Cc1ccc(N2CSC3=C(C#N)C(c4cccs4)CC(=O)N3C2)cc1 (centres undefined) the results were TR-FRET SRC-2 ct 2106*, PPARg SRC1 recr 13.4, PPARg SRC-3 ag 19.3, PPARg SRC2 recr 28.8*, PPARg SRC2 ag 3.9, PPARg SRC1 ag -0.2 and PPARg SRC3 conf 2.3.
`C=CCn1c(NC(=O)c2ccc(Br)o2)c(S(=O)(=O)c2ccccc2)c2nc3ccccc3nc21` gave TR-FRET SRC-2 ct 1627, PPARg SRC1 recr 34.1*, PPARg SRC-3 ag 26.9*, PPARg SRC2 recr 6.3, PPARg SRC2 ag 8.0, PPARg SRC1 ag 5.8 and PPARg SRC3 conf 4.5.
Screening Cc1c(CNC(=O)C2CC2)c(-n2cccc2)n(Cc2ccccc2)c1C returned TR-FRET SRC-2 ct 1527, PPARg SRC1 recr 3.5, PPARg SRC-3 ag -0.6, PPARg SRC2 recr 0.5, SRC1 TRFRET art 1865 and SRC3 TRFRET art 1435.
CCc1ccc(C2CC(=O)N3CN(c4ccccc4)CSC3=C2C#N)cc1 (centres undefined) was read as TR-FRET SRC-2 ct 1752, PPARg SRC1 recr 5.3, PPARg SRC-3 ag 15.6 and PPARg SRC2 recr 9.1.
`Cc1ccc(-n2c(=S)[nH]c3c(oc4ccccc43)c2=O)cc1C` gave TR-FRET SRC-2 ct 1894, PPARg SRC1 recr 9.2, PPARg SRC-3 ag 4.9, PPARg SRC2 recr 18.2, SRC1 TRFRET art 1933 and SRC3 TRFRET art 2010.
For COCCCn1c(=S)[nH]c2sc3c(c2c1=O)CCCS3 the results were TR-FRET SRC-2 ct 2732*, PPARg SRC1 recr 43.1*, PPARg SRC-3 ag 35.7*, PPARg SRC2 recr 44.3*, SRC1 TRFRET art 3194*, SRC3 TRFRET art 2497*, PPARg SRC2 ag 56.7*, PPARg SRC1 ag 39.9* and PPARg SRC3 conf 38.4*.
Screening CC(=O)c1nc(N2C(=O)CC(Cc3cccc(C)c3)C2=O)sc1C (centres undefined) returned TR-FRET SRC-2 ct 1783, PPARg SRC1 recr 19.6*, PPARg SRC-3 ag 19.5, PPARg SRC2 recr 10.0, PPARg SRC2 ag 9.8, PPARg SRC1 ag 8.1 and PPARg SRC3 conf 6.8.
`O=C(CSc1ncnc2c1oc1ccccc12)Nc1cccc(C(F)(F)F)c1` gave TR-FRET SRC-2 ct 2069*, PPARg SRC1 recr 20.8*, PPARg SRC-3 ag 29.0*, PPARg SRC2 recr 35.3*, PPARg SRC2 ag 30.2*, PPARg SRC1 ag 20.2* and PPARg SRC3 conf 17.9.
`COc1ccc(N(CN2C(=O)C3CC=CCC3C2=O)C(=O)c2ccco2)cc1` (centres undefined) gave TR-FRET SRC-2 ct 1738, PPARg SRC1 recr 18.7*, PPARg SRC-3 ag 12.1, PPARg SRC2 recr 4.9, PPARg SRC2 ag 5.3, PPARg SRC1 ag 2.6 and PPARg SRC3 conf 2.2.
For O=C1CCCN1CCCNC(=S)Nc1ccc(Nc2ccccc2)cc1 the results were TR-FRET SRC-2 ct 1621, PPARg SRC1 recr 23.8*, PPARg SRC-3 ag 10.6, PPARg SRC2 recr 13.9, SRC1 TRFRET art 2144, SRC3 TRFRET art 1767, PPARg SRC2 ag 9.4, PPARg SRC1 ag 5.2 and PPARg SRC3 conf 4.6.
Screening COc1ccc(CNC(=O)CSc2nc(-c3ccccc3)cc(-c3cccs3)c2C#N)cc1 returned TR-FRET SRC-2 ct 3077*, PPARg SRC1 recr 14.4, PPARg SRC-3 ag 22.5, PPARg SRC2 recr 55.0*, PPARg SRC2 ag 25.6*, PPARg SRC1 ag 24.6* and PPARg SRC3 conf 13.4.
For NS(=O)(=O)c1ccc(CNC(=O)c2cc(-c3ccccn3)nc3ccc(Cl)cc23)cc1 the results were TR-FRET SRC-2 ct 2879*, PPARg SRC1 recr 62.7*, PPARg SRC-3 ag 54.3*, PPARg SRC2 recr 64.1*, SRC1 TRFRET art 3155*, SRC3 TRFRET art 3729*, PPARg SRC2 ag 33.2*, PPARg SRC1 ag 27.0* and PPARg SRC3 conf 18.4.
For CN(C)CCN1C(=O)C(O)=C(C(=O)c2cc3ccccc3o2)C1c1cccc(Br)c1 (centres undefined) the results were TR-FRET SRC-2 ct 2387*, PPARg SRC1 recr 36.3*, PPARg SRC-3 ag 58.4*, PPARg SRC2 recr 44.8*, PPARg SRC2 ag 38.1*, PPARg SRC1 ag 25.8* and PPARg SRC3 conf 26.3*.
O=C(NC(=S)Nc1ccc(S(=O)(=O)Nc2nccs2)cc1)c1ccccc1 was read as TR-FRET SRC-2 ct 1692, PPARg SRC1 recr 8.8, PPARg SRC-3 ag 0.2, PPARg SRC2 recr 5.3, SRC1 TRFRET art 1767 and SRC3 TRFRET art 1629.
Screening CCNc1nc(SCCOc2ccc(Br)cc2)nc(N(C)C)n1 returned TR-FRET SRC-2 ct 1369, PPARg SRC1 recr -0.8, PPARg SRC-3 ag 5.5, PPARg SRC2 recr -4.7, SRC1 TRFRET art 1881 and SRC3 TRFRET art 1333.
Screening Cc1ccc(C(=O)OCC(=O)c2ccc[nH]2)s1 returned TR-FRET SRC-2 ct 1546, PPARg SRC1 recr -6.4, PPARg SRC-3 ag 2.0, PPARg SRC2 recr -1.5, SRC1 TRFRET art 1844 and SRC3 TRFRET art 1557.
For N#C/C(=C\c1ccc(N2CCCCC2)o1)C(N)=O the results were TR-FRET SRC-2 ct 1938, PPARg SRC1 recr 20.9*, PPARg SRC-3 ag 10.6, PPARg SRC2 recr 15.0, SRC1 TRFRET art 2106, SRC3 TRFRET art 1746, PPARg SRC2 ag -2.1, PPARg SRC1 ag 2.6 and PPARg SRC3 conf 0.4.
`CCn1c(=O)cc(SCC(=O)N2CCC(C)CC2)c2ccccc21` gave TR-FRET SRC-2 ct 3414*, PPARg SRC1 recr 77.1*, PPARg SRC-3 ag 108.3*, PPARg SRC2 recr 78.8*, PPARg SRC2 ag 43.8*, PPARg SRC1 ag 28.6* and PPARg SRC3 conf 29.0*.
Screening CCn1c(=O)cc(SCC(=O)N2CCN(c3ccccc3OC)CC2)c2ccccc21 returned TR-FRET SRC-2 ct 2834*, PPARg SRC1 recr 71.7*, PPARg SRC-3 ag 85.2*, PPARg SRC2 recr 67.6*, PPARg SRC2 ag 53.1*, PPARg SRC1 ag 37.1* and PPARg SRC3 conf 34.4*.
For CCOC(=O)CSc1c(-c2cccs2)[nH]c2ccccc12 the results were TR-FRET SRC-2 ct 1827, PPARg SRC1 recr 13.3, PPARg SRC-3 ag 13.9, PPARg SRC2 recr 24.7*, SRC1 TRFRET art 1981, SRC3 TRFRET art 1749, PPARg SRC2 ag 32.0*, PPARg SRC1 ag 23.1* and PPARg SRC3 conf 18.9.

Compound activity from PubChem.
